# Assay outcomes: PubChem, National Center for Advancing Translational Sciences (NCATS)
# Shown are actives, neighbours in structure and some others; about 18% of the full set was active somewhere.
# DT40 TDP1 no CPT: qHTS for Inhibitors of human tyrosyl-DNA phosphodiesterase 1 (TDP1): qHTS in cells in absence of CPT; hit rate 15% among 420,000; AID 686978, 2013; Potency, µM (highest dose often 46.2 µM), for the others: at the highest dose activity change, negative = growth inhibition, hits mostly inhibitors; DT40 Tdp1-/- hTDP1 cells, no CPT, ATP luminescence, 48 h; note: potency is the fitted concentration of half-maximal effect; nearly all actives have a fitted effect of over 55% in size
#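 Readout: luminescence from CellTiter-Glo after 30 min in the dark at RT. Cells: DT40 Tdp1-/- with stable hTDP1, 400/well. Exposure: compounds alone, ≥48 hr, 37 °C.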
# IL1B secr inh: qHTS for Inhibitors of Inflammasome Signaling: IL-1-beta AlphaLISA Primary Screen; THP-1 LPS/ATP IL-1B secretion, AlphaLISA, 16 h; active compounds read low; activity change, % at 57.5 µM; hit rate 4.7% among 360,000; in the data active = activity change below about -50%; inconclusive = mostly about -30% to -49%
#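 THP-1 cells pretreated 1 hr with compounds (up to 57.5 uM final), then stimulated with LPS (250 ng/mL final) plus ATP (1.25 mM final); secreted IL-1B measured by AlphaLISA after 16 hr, decreased signal indicating inhibition.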
# LDHA inh: qHTS assay for inhibitors of human lactate dehydrogenase. hit rate 0.15% among 480,000. activity change, % (values are at about 110 or 230 µM). AID 1347041, 2019. purified LDHA, NADH/diaphorase-resazurin fluorescence; active compounds read low; in the data active = activity change below about -30%; inconclusive = mostly about -25% to -30%;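 note: plate controls were DMSO wells for no effect and wells without enzyme for full effect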
#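 Resorufin fluorescence (ex540/em590), read at 0 and 20 min after diaphorase/resazurin addition, reports the NADH left after a 5 min room-temperature reaction of 2 nM human LDH5 with 0.06 mM NADH and 0.2 mM pyruvate.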
# TDP1 cell CPT: qHTS for Inhibitors of human tyrosyl-DNA phosphodiesterase 1 (TDP1): qHTS in cells in presence of CPT. chicken DT40 Tdp1-/-;hTDP1 cells + 20 nM CPT, ATP luminescence, 48 h. Potency, µM (series often up to 46.2 µM), for inactives: top-dose activity change, negative = growth inhibition, usual class: inhibitors. hit rate 12% among 420,000. AID 686979, 2013; note: potency is the fitted concentration of half-maximal effect; nearly all actives have a fitted effect of over 55% in size
#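 Chicken DT40 Tdp1-/- cells complemented with human TDP1, 400 cells/well, exposed to compounds plus 20 nM camptothecin for at least 48 h at 37 C; viability read as ATP content by CellTiter-Glo luminescence.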
# RORgamma inh: qHTS for inhibitors of ROR gamma transcriptional activity; Nuclear receptor ROR-gamma (Mus musculus), P51450; Drosophila S2 Gal4-RORgamma UAS-luciferase reporter, 20 h; Potency, µM (top dose mostly 53.6 µM), without a hit: top-dose activity change, negative = inhibition, most hits filed as inhibitors; hit rate 5.4% among 310,000; note: potency is the fitted concentration of half-maximal effect; nearly all actives have a fitted effect of over 60% in size
# Target sequence (P51450 whole entry, looked up, the tested form may be a part): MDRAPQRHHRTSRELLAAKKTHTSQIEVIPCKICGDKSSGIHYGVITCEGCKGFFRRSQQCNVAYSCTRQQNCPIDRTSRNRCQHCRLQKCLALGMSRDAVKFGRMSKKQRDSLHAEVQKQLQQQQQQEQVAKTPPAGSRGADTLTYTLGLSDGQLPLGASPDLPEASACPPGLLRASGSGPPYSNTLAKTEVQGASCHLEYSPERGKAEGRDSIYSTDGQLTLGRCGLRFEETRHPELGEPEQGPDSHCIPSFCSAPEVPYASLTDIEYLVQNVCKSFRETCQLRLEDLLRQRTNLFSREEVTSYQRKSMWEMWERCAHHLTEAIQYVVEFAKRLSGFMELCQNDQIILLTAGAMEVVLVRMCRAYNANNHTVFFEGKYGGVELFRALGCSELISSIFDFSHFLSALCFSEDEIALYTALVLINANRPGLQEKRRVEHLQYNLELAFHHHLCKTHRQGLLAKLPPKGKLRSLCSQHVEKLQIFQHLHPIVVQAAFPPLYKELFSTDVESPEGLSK
#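 Compounds are pin-transferred onto Drosophila Schneider cells expressing a copper-inducible Gal4–ROR gamma transactivation domain fusion. After 1 hr, copper sulfate is added to 700 uM final; luciferase is read 20 hr later.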
# VP16 counter: VP16 counterscreen qHTS for inhibitors of ROR gamma transcriptional activity; hit rate 3.5% among 310,000; Drosophila S2 Gal4-VP16 UAS-luciferase, luminescence, 20 h; AID 2546, 2010; Potency, µM (series often up to 53.6 µM), without a hit: at the highest dose activity, negative = inhibition, most hits filed as inhibitors;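 note: Gal4-VP16 expression switched on by copper sulfate through the metallothionein promoter; potency is the fitted concentration of half-maximal effect; nearly all actives have a fitted effect of over 50% in size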
# * hit, by the source's call; ? = inconclusive; · = not tested or not shown; [ ] = another dose, or the depositor's remark. Unless noted, calls come from the whole dose curve; as a rule, active = well fitted curve in the direction sought with a large enough effect; inconclusive = small, poorly fitted or top-dose-only effect, or another doubt; inactive = no such curve, though single readings can be large; an effect the other way counts as inactive or inconclusive. Unless noted, % is set by controls: 0 for no effect and ±100 for the full control effect.
SMILES,DT40 TDP1 no CPT,IL1B secr inh,LDHA inh,TDP1 cell CPT,RORgamma inh,VP16 counter
COc1cccc(/C=C/C(=O)NC2CCCC2)c1OC,·,·,-5,·,·,·
C(=N\Nc1nc(-c2cccnc2)nc2ccccc12)/c1ccccc1,16µM*,·,-13,?,?,-10%
COc1c(F)c(F)c(C(=O)Nc2cccc(Cl)c2N2CCOCC2)c(F)c1F,21µM*,-3,0,15µM*,4%,-4%
Fc1ccccc1Nc1nc(N2CCOCC2)nc(N2CCOCC2)n1,?,-19,-4,21µM*,26%,-7%
CN(C)c1ccc(-c2ccncc2)cc1,·,·,·,·,-17%,14%
CC(C)(C)C(=O)CN1C(=O)N(c2ccc(Cl)cc2)S(=O)(=O)c2ccccc21,·,·,15,·,·,·
O=C(Sc1ccc(Cl)cc1)c1cccc(Cn2cc(C(F)(F)F)ccc2=O)c1,16µM*,20,-5,18µM*,-35%,-5%
COc1ccc(NC(=S)N2CCN(c3ccc4c(c3)C3CCN(C(=O)OCc5ccccc5)C4C3)CC2)c(OC)c1 (stereo unspecified),5.2µM*,4,-6,7.3µM*,·,·
Cc1nc(N2CCC(C(N)=O)CC2)c2c(-c3cccs3)csc2n1,21µM*,23,2,?,18%,0%[10 µM]
Cc1ccc(NCc2ccccc2O)c(C)c1,-14%,-17,-10,12%,0%,-5%
Cc1noc(Cn2cnc3ccc(Br)cc3c2=O)n1,·,·,0,·,·,·
CCOC(=O)C[C@H]1c2ccccc2S(=O)(=O)N1Cc1cccc(C(F)(F)F)c1,13µM*,23,3,?,·,·
Cc1cc2ccccn2c1C(=S)NC(=O)c1ccccc1,?,-13,-7,?,3.2µM*,3.5µM*
O=C(NCc1ccncc1)c1cccc2cccnc12,·,·,-1,·,·,·
Clc1ccc(OCCNCCc2ccccc2)cc1,?,-53*,1,?,-29%[1.91 µM],13%
CC(Oc1ccc(Cl)cc1Cl)c1nc(-c2ccc(Br)o2)no1 (stereo unspecified),·,·,-1,·,·,·
O=C(Nc1ccc2nc[nH]c(=O)c2c1)c1cc(Br)ccc1Cl,·,·,3,·,·,·
CC(C)(C)c1ccc(OCCn2cc(C(=O)c3ccco3)c3ccccc32)cc1,23µM*,·,-6,?,·,·
Cc1ccc(-c2nc3sc(CCNC(=O)c4ccco4)c(C)n3n2)cc1,18µM*,·,-1,?,·,·
Cc1ccc(SCC(=O)Nc2cc(C)on2)cc1,-2%,26,0,?,3%,6%
Cc1nc2ncccn2c1-c1csc(Nc2cccc(C(=O)O)c2)n1,-7%,19,8,-2%,11%,0%
O=C(CCNc1ccc(F)c(Cl)c1)c1ccco1,6.5µM*,-101*,2,3.7µM*,?,?
C/C(=N/Nc1ccc(S(=O)(=O)Nc2ccccc2)cc1[N+](=O)[O-])c1ccccn1,·,·,18,·,·,·
N#Cc1nc(-c2ccco2)oc1NCc1ccccc1,·,·,5,·,·,·
